Results as given in article PMC5540273 (PLoS ONE, 2017).
Like-named read-outs stand apart in the source and are kept apart here.

Experiments:
GRK3 = test system: T1, GRK3; conditions: concentration: 1 μM, replicates: in singlicate; n = 1
T1 construct: gene ADRBK2

GRK4 = conditions: concentration: 1 μM, replicates: in singlicate; n = 1
GRK7 = conditions: concentration: 1 μM, replicates: in singlicate; n = 1
GSK3A = conditions: concentration: 1 μM, replicates: in singlicate; n = 1
GSK3B = conditions: n = 1
HASPIN = test system: T2, HASPIN; conditions: concentration: 1 μM, replicates: in singlicate; n = 1
T2 construct: gene GSG2

HCK = conditions: concentration: 1 μM, replicates: in singlicate; n = 1
HIPK1 = conditions: concentration: 1 μM, replicates: in singlicate; n = 1
HIPK2 = conditions: concentration: 1 μM, replicates: in singlicate; n = 1
HIPK3 = conditions: concentration: 1 μM, replicates: in singlicate; n = 1
HIPK4 = conditions: concentration: 1 μM, replicates: in singlicate; n = 1
HPK1 = conditions: concentration: 1 μM, replicates: in singlicate; n = 1
HUNK = conditions: concentration: 1 μM, replicates: in singlicate; n = 1
ICK = conditions: concentration: 1 μM, replicates: in singlicate; n = 1
IGF1R = conditions: concentration: 1 μM, replicates: in singlicate; n = 1
IKK-alpha = test system: T3, IKK-alpha; conditions: concentration: 1 μM, replicates: in singlicate; n = 1
T3 construct: gene CHUK

IKK-beta = test system: T4, IKK-beta; conditions: concentration: 1 μM, replicates: in singlicate; n = 1
T4 construct: gene IKBKB

IKK-epsilon = test system: T5, IKK-epsilon; conditions: concentration: 1 μM, replicates: in singlicate; n = 1
T5 construct: gene IKBKE

INSRR = conditions: concentration: 1 μM, replicates: in singlicate; n = 1
INSR = conditions: concentration: 1 μM, replicates: in singlicate; n = 1
[1] = concentration: 1 μM, replicates: in singlicate
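Also: KINOMEscan kinase panel screen.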

COc1cccc(NC(=O)Nc2ccc(C)c(-c3ccc(C(=O)Nc4ccncc4)cc3)c2)c1 [GSK1398474]
%Inh (GRK3): 0% | %Inh (GRK4): 3% | %Inh (GRK7): 0% | %Inh (GSK3A): 10% | %Inh (GSK3B; [1]): 13% | %Inh (HASPIN): 0% | %Inh (HCK): 0% | %Inh (HIPK1): 0% | %Inh (HIPK2): 0% | %Inh (HIPK3): 20% | %Inh (HIPK4): 27% | %Inh (HPK1): 78% | %Inh (HUNK): 2% | %Inh (ICK): 17% | %Inh (IGF1R): 12% | %Inh (IKK-alpha): 0% | %Inh (IKK-beta): 84% | %Inh (IKK-epsilon): 22% | %Inh (INSRR): 0% | %Inh (INSR): 0%

COc1cc2ncnc(Nc3cccc(Br)c3)c2cc1OC.Cl [GI230329]
%Inh (GRK3): 26% | %Inh (GRK4): 0% | %Inh (GRK7): 0% | %Inh (GSK3A): 0% | %Inh (GSK3B; [1]): 0% | %Inh (HASPIN): 20% | %Inh (HCK): 24% | %Inh (HIPK1): 0% | %Inh (HIPK2): 0% | %Inh (HIPK3): 0% | %Inh (HIPK4): 68% | %Inh (HPK1): 50% | %Inh (HUNK): 6% | %Inh (ICK): 3% | %Inh (IGF1R): 0% | %Inh (IKK-alpha): 0% | %Inh (IKK-beta): 0% | %Inh (IKK-epsilon): 18% | %Inh (INSRR): 0% | %Inh (INSR): 0%

O=C(Nc1n[nH]c2nc(-c3ccco3)c(Br)cc12)C1CCN(Cc2ccccc2)C1.O=C(O)[C@H](O)[C@@H](O)C(=O)O (centres unmarked) [SB-742034]
%Inh (GRK3): 0% | %Inh (GRK4): 11% | %Inh (GRK7): 42% | %Inh (GSK3A): 97.8% | %Inh (GSK3B; 1 µM): 72% | %Inh (HASPIN): 0% | %Inh (HCK): 7% | %Inh (HIPK1): 30% | %Inh (HIPK2): 32% | %Inh (HIPK3): 25% | %Inh (HIPK4): 1% | %Inh (HPK1): 0% | %Inh (HUNK): 33% | %Inh (ICK): 22% | %Inh (IGF1R): 0% | %Inh (IKK-alpha): 0% | %Inh (IKK-beta): 26% | %Inh (IKK-epsilon): 19% | %Inh (INSRR): 0% | %Inh (INSR): 12%

COc1ccc2cc(-c3nc(-c4ccccc4C(C)C)[nH]c3-c3ccncc3)ccc2c1 [SB-660566]
%Inh (GRK3): 34% | %Inh (GRK4): 0% | %Inh (GRK7): 0% | %Inh (GSK3A): 2% | %Inh (GSK3B; [1]): 17% | %Inh (HASPIN): 0% | %Inh (HCK): 0% | %Inh (HIPK1): 0% | %Inh (HIPK2): 0% | %Inh (HIPK3): 25% | %Inh (HIPK4): 0% | %Inh (HPK1): 37% | %Inh (HUNK): 0% | %Inh (ICK): 22% | %Inh (IGF1R): 9% | %Inh (IKK-alpha): 19% | %Inh (IKK-beta): 26% | %Inh (IKK-epsilon): 14% | %Inh (INSRR): 1% | %Inh (INSR): 5%

COC(=O)C(NC(=O)NC1CCN(c2ccnc(Nc3ccc(F)cc3)n2)C1)c1ccccc1 (centres unmarked) [GSK1379712]
%Inh (GRK3): 18% | %Inh (GRK4): 0% | %Inh (GRK7): 0% | %Inh (GSK3A): 16% | %Inh (GSK3B; [1]): 4% | %Inh (HASPIN): 0% | %Inh (HCK): 0% | %Inh (HIPK1): 12% | %Inh (HIPK2): 0% | %Inh (HIPK3): 48% | %Inh (HIPK4): 8% | %Inh (HPK1): 51% | %Inh (HUNK): 0% | %Inh (ICK): 9% | %Inh (IGF1R): 5% | %Inh (IKK-alpha): 0% | %Inh (IKK-beta): 0% | %Inh (IKK-epsilon): 32% | %Inh (INSRR): 0% | %Inh (INSR): 2%

Cl.Cl.Cl.N#Cc1ccc(CCNc2nccc(-c3cccc(CN4CCNCC4)c3)n2)cc1 [GSK2137462]
%Inh (GRK3): 0% | %Inh (GRK4): 0% | %Inh (GRK7): 5% | %Inh (GSK3A): 31% | %Inh (GSK3B; [1]): 7% | %Inh (HASPIN): 42% | %Inh (HCK): 0% | %Inh (HIPK1): 1% | %Inh (HIPK2): 0% | %Inh (HIPK3): 21% | %Inh (HIPK4): 26% | %Inh (HPK1): 48% | %Inh (HUNK): 0% | %Inh (ICK): 5% | %Inh (IGF1R): 11% | %Inh (IKK-alpha): 0% | %Inh (IKK-beta): 0% | %Inh (IKK-epsilon): 20% | %Inh (INSRR): 0% | %Inh (INSR): 87%

Cn1cnc2c(N)ncnc21 [SKF-97623]
%Inh (GRK3): 26% | %Inh (GRK4): 21% | %Inh (GRK7): 0% | %Inh (GSK3A): 0% | %Inh (GSK3B; [1]): 0% | %Inh (HASPIN): 0% | %Inh (HCK): 0% | %Inh (HIPK1): 0% | %Inh (HIPK2): 11% | %Inh (HIPK3): 0% | %Inh (HIPK4): 0% | %Inh (HPK1): 33% | %Inh (HUNK): 17% | %Inh (ICK): 0% | %Inh (IGF1R): 46% | %Inh (IKK-alpha): 0% | %Inh (IKK-beta): 0% | %Inh (IKK-epsilon): 0% | %Inh (INSRR): 0% | %Inh (INSR): 0%

COc1ccc(Nc2nccc(NCCNC(=O)Nc3cc(C)ccc3C)n2)cc1 [GSK1379899]
%Inh (GRK3): 0% | %Inh (GRK4): 12% | %Inh (GRK7): 0% | %Inh (GSK3A): 0% | %Inh (GSK3B; [1]): 0% | %Inh (HASPIN): 0% | %Inh (HCK): 78% | %Inh (HIPK1): 0% | %Inh (HIPK2): 0% | %Inh (HIPK3): 0% | %Inh (HIPK4): 0% | %Inh (HPK1): 40% | %Inh (HUNK): 0% | %Inh (ICK): 18% | %Inh (IGF1R): 7% | %Inh (IKK-alpha): 8% | %Inh (IKK-beta): 9% | %Inh (IKK-epsilon): 1% | %Inh (INSRR): 0% | %Inh (INSR): 0%

Cc1ccc(NC(=O)Nc2ccccc2)cc1-c1ccc(C(=O)Nc2ccncc2)cc1 [GSK1398471]
%Inh (GRK3): 0% | %Inh (GRK4): 0% | %Inh (GRK7): 0% | %Inh (GSK3A): 12% | %Inh (GSK3B; [1]): 11% | %Inh (HASPIN): 1% | %Inh (HCK): 0% | %Inh (HIPK1): 0% | %Inh (HIPK2): 0% | %Inh (HIPK3): 13% | %Inh (HIPK4): 10% | %Inh (HPK1): 37% | %Inh (HUNK): 22% | %Inh (ICK): 2% | %Inh (IGF1R): 11% | %Inh (IKK-alpha): 0% | %Inh (IKK-beta): 0% | %Inh (IKK-epsilon): 5% | %Inh (INSRR): 0% | %Inh (INSR): 3%

O=C1NC(=O)C(c2ccc(Cl)cc2)=C1Nc1cccc(Cl)c1 [SB-317651]
%Inh (GRK3): 0% | %Inh (GRK4): 21% | %Inh (GRK7): 30% | %Inh (GSK3A): 0% | %Inh (GSK3B; 1 µM): 15% | %Inh (HASPIN): 0% | %Inh (HCK): 0% | %Inh (HIPK1): 19% | %Inh (HIPK2): 34% | %Inh (HIPK3): 0% | %Inh (HIPK4): 0% | %Inh (HPK1): 12% | %Inh (HUNK): 0% | %Inh (ICK): 28% | %Inh (IGF1R): 0% | %Inh (IKK-alpha): 0% | %Inh (IKK-beta): 0% | %Inh (IKK-epsilon): 0% | %Inh (INSRR): 0% | %Inh (INSR): 11%
